Reference: PubChem BioAssay AID364 (The Scripps Research Institute Molecular Screening Center, 2006)
Hit rate of the full screen: of about 3,300 compounds, about 50 (2%) were called active. The list is a sample of the results. Potency and affinity values are given separately. Unmarked numbers belong to inactive results.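 The calls were made as follows: active = concentration giving half-maximal inhibition at or below 20 micromolar; inactive = half-maximal concentration above 20 micromolar, or not dose tested.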

assay: Jurkat cell viability reduction – Jurkat E6.1, NIH starter set, primary screen (AID 364); details: Jurkat E6.1 viability, ATP luminescence, 48 h; at 4 µM; stronger effect = higher value;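 also: 100% = cells treated with 4 µM doxorubicin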

Compound | inhibition [%]
CCOC(=O)NC(Nc1sc2c(c1C(N)=O)CCCC2)(C(=O)OCC)C(F)(F)F (stereo unspecified) | 2.5
CC(C)c1cc(NCCN2CCOCC2)n2c(nc3ccccc32)c1C#N | 14.6
O=P(Cc1nnco1)(c1ccccc1)c1ccccc1 | 1
CC(=O)Oc1ccccc1C1OCCN1C(C)=O (stereo unspecified) | -17.2
Cc1ccc2nc(C(F)(F)F)c(C#N)c(N)c2c1 | 11.8
C/C(NC(=O)c1ccccc1F)=C1\C(=O)C[C@@H]2[C@H]1C2(C)C | -12.7
Cc1ccc(S(=O)(=O)NC(=O)NCc2ccc3c(c2)OCO3)cc1 | 7.5
CCN=C1SC(C(=O)Nc2ccc(Cl)c(Cl)c2)CC(=O)N1CC (stereo unspecified) | -3.4
O=C(OCCN1CCOCC1)c1ccc(OCCN2CCOCC2)cc1 | -3.3
Cn1c(/C(C#N)=C/Nc2ccccn2)nc2ccccc21 | -8.5
Cc1cc(=O)oc(C)c1C(=O)NC12CC3CC(CC(C3)C1)C2 | 0.6
COc1ccc2c(c1OC)C(=O)OC2C1c2c(cc3c(c2OC)OCO3)CCN1C (stereo unspecified) | 2.6
O=C(O)CC(C(=O)OCC1CCCO1)N1CCOCC1 (stereo unspecified) | 11.6
COc1nc(N(C)S(=O)(=O)c2ccc(C)cc2)nc(C)c1Cl | 2.3
COc1cccc(OC)c1-c1nn2c(-c3ccco3)nnc2s1 | -5.6
Cc1ccc2[nH]c(CCN(C)C)c(CC#N)c2c1 | -1
CC(=O)Nc1ccc(Oc2ccc3nc(C)[nH]c3c2)cc1 | 6.6
Cn1c(=O)n(C)c2cc(C(=O)c3ccccc3)ccc21 | -1.7
Cn1c(=O)oc2cc(C(=O)c3ccccc3)ccc21 | -2.2
CCC(=O)Nc1nc(C)c(Oc2ccccc2)c(=O)[nH]1 | -13.8
CN1CCc2c(sc3ncn4nc(-c5ccccc5O)nc4c23)C1 | 2.9
CSc1cc(C)nc(N(C)C(C)=O)n1 | -4.8
CC1(c2cnc(Nc3ccccc3)s2)CCC(=O)O1 (stereo unspecified) | 3.7
CC1CN(c2oc(-c3ccccc3Cl)nc2C#N)CC(C)O1 (stereo unspecified) | -11.7
COc1ccc(/C(O)=C2/C(=O)C(=O)N(CCCN(C)C)C2c2ccccc2)cc1Cl (stereo unspecified) | 9.5
COc1cccc(C2/C(=C(\O)c3ccc4c(c3)OCCO4)C(=O)C(=O)N2CCCN(C)C)c1OC (stereo unspecified) | -10.5

Compound | inhibition [%]
C=CCn1cnc2c(c1=O)c1nc3ccccc3nc1n2-c1ccc(Cl)cc1 | -1.6
CCCCOC(=O)CSC1=C(C#N)C(c2ccc3c(c2)OCO3)CC(=O)N1 (stereo unspecified) | 6.5
CCCOC(=O)CSC1=C(C#N)C(c2ccc3c(c2)OCO3)CC(=O)N1 (stereo unspecified) | 29.3
CSc1nc2[nH]c3c(c2c2nnnn12)CCCC3 | 1.2
CC(=O)Nc1cccc(NC(=O)CSc2nc(C)c(C)c(C)c2C#N)c1 | -4.8
COc1cc(C2C3C(=O)N(c4ccc(F)cc4)C(=O)C3ON2c2ccccc2)ccc1O (stereo unspecified) | 2.1
COc1cccc(Cn2c(NCC(C)C)nc3c2c(=O)n(C)c(=O)n3C)c1 | 10.8
CCCCNc1nc2c(c(=O)n(C)c(=O)n2C)n1Cc1cccc(OC)c1 | 35.2
CN(C)CCNC(=O)C12CC3(C)CC(C)(CC(C)(C3)C1)C2 | -4.1
CCOc1cccc(NC(=O)C2CC(=O)NC(=Nc3ccccc3)S2)c1 (stereo unspecified) | 15.4
Cn1c(=O)[nH]c(=O)c2c1nc(Br)n2CCSc1nnnn1-c1ccccc1 | -0.6
ClC(Br)=C(n1cnc2ccccc21)n1cnc2ccccc21 | 3.1
CC(=O)CCn1c(=O)n(CCC(C)=O)c(=O)n(CCC(C)=O)c1=O | 4
CN1CCN(C2=Nc3ccccc3Oc3ccc(Cl)cc32)CC1 | 2.6
Clc1ccc2c(c1)C(N1CCNCC1)=Nc1ccccc1O2 | 2.2
CC(C)CNC(=O)c1c(N)n(/N=C/c2cccnc2)c2nc3ccccc3nc12 | -0.2
COc1cccc(C2C(C(=O)c3sc(C)nc3C)=C(O)C(=O)N2CCN2CCOCC2)c1OC (stereo unspecified) | 3.5
CN(C)c1oc(-c2cccs2)nc1C#N | 5.5
COc1ccc(-n2c(=O)c3c4c(sc3n3c(C)nnc23)CC(C)CC4)cc1 (stereo unspecified) | -5
COc1ccc(Nc2nc(Nc3ccc(OC)cc3)nc(-n3[nH]c(=O)c(C)c3C)n2)cc1 | 4.5
COc1ccc(Nc2cc(C)nc3ccccc23)cc1 | 6.3
Cc1[nH]c2ccc(F)cc2c(=O)c1SC(F)(F)C(F)C(F)(F)F (stereo unspecified) | 1.9
COc1ccc(C(=O)c2oc3nc(C)cc(C)c3c2N)cc1 | -3.3
C=CCn1c(SCc2c(F)c(F)c(F)c(F)c2F)nc(O)cc1=O | -3.4
CC(C)C(C(=O)Nc1ncn[nH]1)N1C(=O)c2ccccc2C1=O (stereo unspecified) | 1
